# Experimental data from the antibiotic and cytotoxicity screens of Wong et al. (2023).
# In all, about 39,000 compounds went through this assay and about 3,300 (8.5%) were called active. Only a selection was taken, and actives are over-represented in it overall.
# Test system: HepG2
# Assay: cytotoxicity call (relative viability < 0.9)
# Details: 10 µM
row,SMILES,cytotoxicity call
1,CC(C)C#Cc1ccc2c(c1)O[C@@H](CN(C)S(=O)(=O)c1cn(C)cn1)[C@H](C)CN([C@H](C)CO)S2(=O)=O,inactive
2,C[C@H](CO)N1C[C@H](C)[C@@H](CN(C)Cc2ccc(Cl)c(Cl)c2)OCCCC[C@H](C)Oc2ccc(NC(=O)Nc3ccccc3)cc2C1=O,active
3,C[C@@H]1CN([C@H](C)CO)C(=O)c2cc(NC(=O)C3CC3)ccc2O[C@H]1CN(C)S(=O)(=O)c1cn(C)cn1,inactive
4,O=C(/C=C/c1ccc(O)c(O)c1)O[C@H]1[C@H](O)C[C@](O)(C(=O)O)C[C@H]1OC(=O)/C=C/c1ccc(O)c(O)c1,inactive
5,CC1(C)C=Cc2cc3ccc(=O)oc3cc2O1,inactive
6,CC(C)NC(=O)Nc1cccc2c1O[C@H](CN(C)S(=O)(=O)c1ccc(Cl)cc1)[C@@H](C)CN([C@@H](C)CO)C2=O,inactive
7,O=C(Nc1cccc2cccnc12)[C@@H]1[C@H](c2ccc(C(F)(F)F)cc2)CC(=O)N1C(=O)OCc1ccccc1,inactive
8,C[C@@H]1CCCCO[C@@H](CN(C)CC2CC2)[C@H](C)CN([C@H](C)CO)C(=O)c2cc(NC(=O)Nc3ccc4c(c3)OCO4)ccc2O1,inactive
9,CC(C)(C)C(=O)Nc1c[nH]c(=O)[nH]c1=O,inactive
10,COc1cc(NC(=O)Cn2cnc3c2c(=O)n(C)c(=O)n3C)cc(OC)c1OC,inactive
11,C[C@@H]1CN([C@@H](C)CO)C(=O)c2cc(NC(=O)c3ccncc3)ccc2O[C@@H](C)CCCCO[C@@H]1CN(C)Cc1ccccc1,inactive
12,C[C@@H]1CCCCO[C@@H](CN(C)Cc2ccccc2)[C@H](C)CN([C@@H](C)CO)C(=O)c2cc(NS(=O)(=O)c3ccc(Cl)cc3)ccc2O1,inactive
13,COc1cc(-c2cc(=O)c3c(s2)N(c2ccc(OC)c(OC)c2)[C@@H](c2ccc(O)c(OC)c2)CC3=O)ccc1O,inactive
14,C[C@H]1CN([C@@H](C)CO)C(=O)Cc2cc(NC(=O)NC3CCCCC3)ccc2O[C@H]1CN(C)C(=O)Nc1ccc(C(F)(F)F)cc1,inactive
15,CN(C)c1nc2c([nH]1)c(=O)[nH]c(=O)n2C,inactive
16,COCCOC(=O)N1C(=O)[C@@]2(c3ccccc31)[C@H](C(=O)N1CCCCCCC1)[C@H]1C(=O)O[C@H](c3ccccc3)[C@H](c3ccccc3)N1[C@@H]2c1ccc(OCCO)cc1,inactive
17,Cc1ccc(S(=O)(=O)Nc2ccc3c(c2)C(=O)N([C@H](C)CO)C[C@H](C)[C@H](CN(C)C(=O)Nc2ccc(C(F)(F)F)cc2)OCCCC[C@@H](C)O3)cc1,inactive
18,O=C(N/N=C/[C@@H](O)[C@H](O)[C@H](O)CO)c1ccccc1O,inactive
19,C[C@@H]1CN([C@@H](C)CO)C(=O)c2cc(C#C[C@@H](C)O)cnc2O[C@H]1CN(C)Cc1cncnc1,inactive
20,C[C@@H]1CN([C@@H](C)CO)C(=O)c2cc(NS(=O)(=O)c3ccc(Cl)cc3)ccc2O[C@H]1CN(C)Cc1ccc(Cl)c(Cl)c1,active
21,C[C@@H]1CCCCO[C@H](CN(C)C(=O)C2CCCCC2)[C@H](C)CN([C@H](C)CO)C(=O)c2cc(NS(=O)(=O)c3ccccc3)ccc2O1,inactive
22,COc1ccc(S(=O)(=O)Nc2ccc3c(c2)C(=O)N([C@@H](C)CO)C[C@@H](C)[C@H](CN(C)S(=O)(=O)c2ccc(Cl)cc2)OCCCC[C@H](C)O3)cc1,inactive

row,SMILES,cytotoxicity call
1,C[C@@H]1CN([C@@H](C)CO)C(=O)Cc2cc(NC(=O)Nc3ccccc3)ccc2O[C@H]1CN(C)Cc1ccc(Oc2ccccc2)cc1,inactive
2,Cc1cc(C(=O)Nc2cccc3c2O[C@@H](CN(C)S(=O)(=O)c2ccc(Cl)cc2)[C@H](C)CN([C@@H](C)CO)C3=O)n(C)n1,inactive
3,O=C(C[C@@H]1CC[C@@H]2[C@H](COC[C@H](O)CN2C(=O)Nc2ccc(Cl)cc2)O1)NCCc1ccncc1,inactive
4,CC(C)NC(=O)Nc1ccc2c(c1)C(=O)N([C@H](C)CO)C[C@H](C)[C@@H](CN(C)C(=O)Nc1cccc3ccccc13)OCCCC[C@H](C)O2,inactive
5,CN(C)CC(=O)N[C@@H]1CC[C@H](CCNC(=O)C2CCC2)O[C@H]1CO,inactive
6,COc1ccc(NC(=O)N(C)C[C@@H]2Oc3c(NC(=O)CCCCCC(=O)Nc4ccccc4N)cccc3C(=O)N([C@@H](C)CO)C[C@H]2C)cc1,inactive
7,COc1ccc(CN(C)C[C@H]2OCCCC[C@@H](C)Oc3ccc(NS(=O)(=O)c4ccc(Cl)cc4)cc3C(=O)N([C@@H](C)CO)C[C@H]2C)cc1,active
8,C[C@@H]1CCCCO[C@H](CN(C)S(=O)(=O)c2ccc(F)cc2)[C@H](C)CN([C@@H](C)CO)C(=O)c2cc(NC(=O)Nc3ccc(C(F)(F)F)cc3)ccc2O1,active
9,C[C@@H]1CCCCO[C@H](CN(C)S(=O)(=O)c2cccs2)[C@@H](C)CN([C@@H](C)CO)C(=O)c2cc(NC(=O)Nc3ccc(C(F)(F)F)cc3)ccc2O1,active
10,Cc1cc(C(=O)Nc2cccc3c2O[C@H](CN(C)Cc2ccc(Oc4ccccc4)cc2)[C@@H](C)CN([C@H](C)CO)C3=O)n(C)n1,active
11,C[C@H](CO)N1C[C@H](C)[C@@H](CN(C)C(=O)NC2CCCCC2)Oc2ccc(NC(=O)Nc3ccc(C(F)(F)F)cc3)cc2CC1=O,inactive
12,COc1cc2c(cc1OC)CN(CCc1ccc(-n3nnc(-c4cc(OC)c(OC)cc4NC(=O)c4cc(=O)c5ccccc5o4)n3)cc1)CC2,inactive
13,COCc1cn(CC[C@@H]2CC[C@H](NC(=O)CCN3CCCCC3)[C@@H](CO)O2)nn1,inactive
14,COc1ccc(CN(C)C[C@H]2OCCCC[C@@H](C)Oc3ccc(NS(=O)(=O)c4ccc(OC)cc4)cc3C(=O)N([C@@H](C)CO)C[C@@H]2C)cc1,inactive
15,C[C@H](CO)N1C[C@H](C)[C@H](CN(C)C(=O)Nc2ccc(C(F)(F)F)cc2)OCCCC[C@H](C)Oc2ccc(NC(=O)CCC(F)(F)F)cc2C1=O,inactive
16,COc1ccc(NC(=O)N(C)C[C@@H]2OCCCC[C@@H](C)Oc3ccc(NS(=O)(=O)c4ccccc4)cc3C(=O)N([C@H](C)CO)C[C@H]2C)cc1,inactive
17,C[C@@H]1CN([C@H](C)CO)C(=O)CCCn2nncc2CO[C@@H]1CN(C)C(=O)c1ccc(N2CCN(C)CC2)cc1,inactive
18,C[C@@H]1CN([C@@H](C)CO)C(=O)c2cccc(NC(=O)NC3CCCCC3)c2O[C@@H]1CN(C)Cc1ccc(Cl)c(Cl)c1,inactive
19,C[C@H]1CCCCO[C@H](CN(C)C(=O)Nc2ccc(C(F)(F)F)cc2)[C@@H](C)CN([C@@H](C)CO)C(=O)c2cc(NS(=O)(=O)c3ccc(Cl)cc3)ccc2O1,inactive
20,C[C@H]1CCCCO[C@@H](CN(C)C)[C@@H](C)CN([C@@H](C)CO)C(=O)c2cc(NC(=O)Nc3ccc(C(F)(F)F)cc3)ccc2O1,active
21,COCC#Cc1ccc([C@@H]2[C@@H](CO)N3C(=O)CN(C(=O)C4CCOCC4)C[C@H]23)cc1,inactive
22,C[C@@H]1CN([C@@H](C)CO)C(=O)Cc2cc(NC(=O)Nc3cccc4ccccc34)ccc2O[C@@H]1CN(C)S(=O)(=O)c1cccs1,active
